Experimental data from PubChem BioAssay (NCI).
Compounds without any hit were thinned out: in the full panel of roughly 83,000, 20% have a hit.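 Results are percent growth after 48 hours of single-concentration exposure. 100 means growth as in untreated cells, lower positive values show inhibition; negative values down to -100 show cell death.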 A number with no mark means an inactive call. Active and inactive are the calls of the source. How the source made its calls: active means growth percent below 10; inactive means the rest.

test system: LOX IMVI melanoma; experiment: NCI-60 one-dose screen, 48 h (100 = growth as untreated, 0 = no growth, -100 = all killed); settings: 10 µM unless noted

SMILES	growth
O=C(/C=C/c1ccc(Oc2ccc(Br)cc2)cc1)c1ccc(Br)cc1	96.2%
CO[C@H](C(=O)[C@@H](O)[C@@H](C)O)[C@@H]1Cc2cc3cc(O[C@H]4C[C@@H](O[C@H]5C[C@@H](O)[C@H](O)C(C)O5)[C@H](O)C(C)(O)O4)cc(O)c3c(O)c2C(=O)[C@H]1O[C@H]1C[C@@H](O[C@H]2C[C@@H](O[C@H]3C[C@@H](OC)[C@H](O)C(C)O3)[C@@H](O)C(C)O2)[C@H](O)C(C)O1 (stereo partly drawn)	2.79% (active)
O=S(=O)(Nc1cc(Sc2cccc3cccnc23)c(O)c2ccccc12)c1ccccc1	-50.2% (active)
Cc1ccc(-c2nc(SCc3nc4cc(Cl)c(Cl)cc4[nH]3)[nH]c(=O)c2C#N)cc1	102%
COc1ccc(C2=NN(C(C)=O)C(c3cn(-c4ccccc4)nc3-c3ccc(Cl)cc3)C2)cc1 (stereo not drawn)	0.526% (active)
O=C(CSc1nnc(-c2cc(-c3ccccc3)nc3ccccc23)n1-c1ccccc1)Nc1ccc(C(=O)/C=C/c2ccc(Cl)cc2)cc1	94.3%
CCOC(=O)C(=Cc1ccc(-c2ccccc2)cc1)C(=O)OCC	-56.6% (active)
Cc1ccc(S(=O)(=O)N2CCC(=O)c3ccccc32)cc1	76.4%
COc1ccccc1N(C(C)=O)C1=C(Cl)C(=O)c2ccccc2C1=O	4.88% (active)
C=C(C)[C@@H]1CC[C@]2(C(N)=O)CC[C@]3(C)[C@H](CC[C@@H]4[C@@]5(C)CC[C@H](OCCC#N)C(C)(C)[C@@H]5CC[C@]43C)[C@@H]12	87.1%
[2H]C([2H])([2H])Oc1ccc(F)cc1/C=C/C(=O)/C=C(/C=C/c1cc(F)ccc1OC([2H])([2H])[2H])OB(F)F	57.1%
COc1ccc(/C(C)=C(/c2ccc(OCCCN(C)C)cc2)c2ccc(OC(=O)c3ccccc3)cc2)cc1	-2.62% (active)
Cc1ccc2c(=O)cc(C(=O)Nc3sc4c(c3C(=O)NCc3cccnc3)CCCC4)oc2c1C	93.1%
CCCCCCCC/C=C\CCCCCCCCOc1ccc(CC(=O)NCC[N+]2(C)CCOCC2)cc1	84.2%
COc1ccc(Nc2ncccc2/C=C/C(=O)c2cc(OC)c(OC)c(OC)c2)cc1	-63.6% (active)
O=C(Cc1cccc(OC(F)(F)F)c1)Nc1ccc(CCCCc2nnc(NC(=O)Cc3ccccn3)s2)nn1	82.8%
C=C1C(=O)O[C@H]2[C@H]1CC/C(COC(=O)/C=C\C(=O)NCc1ccc(Cn3c(=O)sn(CCCl)c3=O)cc1)=C\CC[C@@]1(C)O[C@@H]21	67.2%

SMILES	growth
CNC(=O)c1ccccc1Nc1nc(Nc2cc(OC)c(OC)c(OC)c2)ncc1Br	-60.3% (active)
Cc1ccc(C=C2C(=O)NC(=O)NC2=O)cc1	98.6%
O=C(CN1CCCCCC1)Nc1nc2ccc(NCc3ccc(Cl)cc3)cc2s1	96.7%
COc1ccc(C(=O)Cn2c(C(=O)c3ccc(Cl)cc3)nc3ccccc32)cc1	74.8%
C#CCO[C@H]1CC(CC#C)(CC#C)C(=O)[C@@H]2[C@H]1[C@H]1C[C@@H]3[C@@]4(C)CCC[C@@](C)(C(=O)OC)[C@@H]4CC[C@@]23C=C1C(C)C	-86.6% (active)
Fc1ccc2[nH]cc(-c3nc(-c4c[nH]c5ccncc45)cs3)c2c1	-92.3% (active)
O=C(CSc1nc(-c2ccccc2)cc(=O)[nH]1)Nc1nc(-c2ccccc2)cs1	96.6%
Cc1nn(-c2ccccc2)c(N)c1N=C1NC(=O)/C(=C/c2ccc(Br)cc2)S1	90.4%
COC(=O)c1c2c(c(C)[n+]([O-])c1C)C(=O)C(NCc1ccc(OC)cc1)=CC2=O	19%
O=C1/C(=C\c2cccc3nccnc23)SC(=S)N1CCc1ccc(O)cc1	94.5%
Cc1cn(-c2cc(NC(=O)c3cncc(C#Cc4c(N)ncc5ccc(F)cc45)c3)cc(C(F)(F)F)c2)cn1	23%
CCCCNC(=O)Oc1ccc(/C(=C(/C)Cc2ccc(OC)cc2)c2ccc(OCCN3CCCCCC3)cc2)cc1	14%
COc1ccc(-c2n[nH]c(=O)c3nc(NC(=S)Nc4ccc(Oc5ccccc5)cc4)sc23)cc1	104%
O=C(/C=C/C12c3ccccc3C(c3ccccc31)C1C(=O)NC(=O)C12)c1ccc(Br)cc1 (stereo not drawn)	21%
C=CN(C(=O)N1CCN(c2cc3c(cc2F)c(=O)c(C(=O)O)cn3C2CC2)CC1)c1nc(-c2ccc(OC)cc2)cs1	1.92% (active)
Cc1cc(Nc2ccc(C(=O)N3CCCC3)cc2)nc(NCCCNc2ccnc3cc(Cl)ccc23)n1	-67.1% (active)
